Experimental findings from PubChem BioAssay (NCI) are described below.

Common to all, as to experiment: NCI-60 one-dose screen, 48 h (100 = growth as untreated, 0 = no growth, -100 = all killed)
In one assay the test system is NCI-H23 lung. Conditions: 10 µM unless noted.
For a further assay, the system named is NCI-H322M lung. Conditions: 10 µM unless noted.
The next assay relates to HOP-62 NSCLC. Conditions: 10 µM unless noted.
The next assay concerns NCI-H460 lung. Conditions: 10 µM unless noted.
The test system of a further assay is NCI-H522 lung. Conditions: 10 µM.
In the next assay the test system is A549/ATCC NSCLC. Conditions: 10 µM unless noted.
A further assay relates to 786-0 renal. Conditions: 10 µM unless noted.
Another assay has as its system COLO 205 colon. Conditions: 10 µM unless noted.
The test system of a further assay is HOP-92 NSCLC. Conditions: 10 µM unless noted.

About 83,000 compounds went through this panel and 20% of them were active in at least one assay; those are over-represented in the sample as a whole.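 Single-dose data. Exposure time 48 hours. Values below 10 considered active.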 A number with no mark means an inactive call. The source made the active and inactive calls.

`CCN1C(=O)C2(Nc3ccccc3S2)c2cc(C)ccc21` (stereo not drawn): the growth with NCI-H23 lung is 111%; with NCI-H322M lung, 96.2%; in the assay with HOP-62 NSCLC, 89.7%; in the assay with NCI-H460 lung, 109%; in the assay on NCI-H522 lung it was 86.8%; in the assay on A549/ATCC NSCLC, 95.7%. Besides, the growth in the assay with 786-0 renal is 113%; in the assay on COLO 205 colon, 97%.

Consider `CCCCCCCC/C=C\CCCCCCCCOc1cccc(CC(=O)NCC[N+]2(C)CCCCC2)c1`, for which the growth was 71.9% with NCI-H23 lung; 92.3% in the assay on NCI-H322M lung; 67% in the assay with HOP-62 NSCLC; 40.1% in the assay with NCI-H460 lung; 63% in the assay with NCI-H522 lung; 82.3% in the assay with A549/ATCC NSCLC. In the assay with 786-0 renal, the growth is 90.4%.

For the molecule `Cc1cccc2c(=O)c3c(sc12)c(NCCCN)nc1ccccc13`, the growth in the assay on NCI-H23 lung is 47.8%; with NCI-H322M lung it was 43.2%; with HOP-62 NSCLC it was 9.12% (active); in the assay with NCI-H460 lung, -52.7% (active); in the assay on NCI-H522 lung, 13.2%; with A549/ATCC NSCLC it was 14.5%. Also, the growth with 786-0 renal was 52.9%.

As for `COc1ccc(-c2nc3sc(C)nn3c2-c2nc3cc(C)c(C)cc3[nH]2)cc1`, the growth in the assay with NCI-H23 lung is 93.9%; in the assay on NCI-H322M lung, 99.4%; in the assay with HOP-62 NSCLC it was 91.8%; in the assay with NCI-H460 lung, 99.9%; in the assay with HOP-92 NSCLC, 87.9%; with A549/ATCC NSCLC, 96.3%. In addition, the growth was 98.4% with 786-0 renal and 115% in the assay on COLO 205 colon.

As for `COc1cc2nc(SCc3cc(OC)c(OC)c(OC)c3)n(-c3ccccc3OC)c(=O)c2cc1OC`, the growth in the assay on NCI-H23 lung is 79.9%; in the assay with NCI-H322M lung, 85.1%; in the assay with HOP-62 NSCLC, 93.2%; in the assay with NCI-H460 lung, 83.4%; in the assay on HOP-92 NSCLC it was 65.8%; in the assay on A549/ATCC NSCLC, 88%. In addition, the growth is 91.4% in the assay on 786-0 renal and 118% in the assay on COLO 205 colon.

`O=C1CN2CCC1C/C2=C\c1ccnc2c(Cl)cccc12` (stereo not drawn): the growth is 92.2% with NCI-H23 lung; 102% in the assay with NCI-H322M lung; 82% with HOP-62 NSCLC; 116% in the assay with NCI-H460 lung; 88.9% in the assay with NCI-H522 lung; 107% in the assay with A549/ATCC NSCLC. For the same molecule, the results for the growth in the assay with 786-0 renal and in the assay on COLO 205 colon were 103% and 98%, respectively.

For `Oc1ccc2ccccc2c1C1NN=C(c2ccccc2)S1` (stereo not drawn), the growth in the assay with NCI-H23 lung is 35%; in the assay with NCI-H322M lung, 29.2%; with HOP-62 NSCLC, 28.8%; in the assay with NCI-H460 lung it was -27.8% (active); with HOP-92 NSCLC, 42.8%; in the assay with A549/ATCC NSCLC, 18%. Moreover, the results for the growth in the assay on 786-0 renal and with COLO 205 colon were 6.82% (active) and 16.6%, respectively.

Take `O=C(NCc1ccco1)C1CCN(S(=O)(=O)c2ccc(Cl)cc2)CC1`: the growth is 77.9% in the assay on NCI-H23 lung; 108% with NCI-H322M lung; 92.6% in the assay on HOP-62 NSCLC; 63.1% in the assay on NCI-H460 lung; 68.7% with NCI-H522 lung; 74.9% in the assay with A549/ATCC NSCLC. Besides, the growth was 82.9% in the assay with 786-0 renal and 101% with COLO 205 colon.

Take `Nc1c(Br)cc(Br)cc1-c1n[nH]c(=O)[nH]c1=O`: the growth was 91.3% in the assay with NCI-H23 lung; 109% in the assay with NCI-H322M lung; 93.5% with HOP-62 NSCLC; 102% with NCI-H460 lung; 54.6% with HOP-92 NSCLC; 113% in the assay on A549/ATCC NSCLC. For the same molecule, the growth is 100% in the assay with 786-0 renal and 102% in the assay on COLO 205 colon.

In the case of `O=C1c2ccccc2-c2nnc(-c3ccc(Br)cc3)cc21`, the growth in the assay with NCI-H23 lung was 47%; in the assay on NCI-H322M lung it was 86.8%; with HOP-62 NSCLC, 56.3%; in the assay on NCI-H460 lung, 81.6%; with HOP-92 NSCLC, 78.6%; in the assay on A549/ATCC NSCLC it was 1.3% (active). Besides, the growth in the assay on 786-0 renal is 82.3%; in the assay with COLO 205 colon, 99.7%.

For the molecule `Cc1ccc(-c2nnc(COc3ccc(-c4nnc(N)s4)cc3)o2)cc1`, the growth in the assay with NCI-H23 lung is 79.4%; in the assay on NCI-H322M lung, 95.9%; in the assay on HOP-62 NSCLC, 113%; in the assay with NCI-H460 lung it was 93%; with NCI-H522 lung, 73.9%; with A549/ATCC NSCLC, 105%. For the same molecule, the figures for the growth in the assay with 786-0 renal and in the assay with COLO 205 colon were 96.9% and 92.8%, respectively.

Turning to `O=c1c2c(=NCCN3CCCC3)cc3c(=O)n(CCCN4CCOCC4)c(=O)c4c(-c5ccc(CN6CCCC6)cc5)cc(c(O)n1CCCN1CCOCC1)c2c4-3`, the growth in the assay on NCI-H23 lung was -70.9% (active); in the assay on NCI-H322M lung, -29.6% (active); with HOP-62 NSCLC, -21.3% (active); in the assay on NCI-H460 lung, -62.9% (active); in the assay on HOP-92 NSCLC it was -16.4% (active); in the assay with A549/ATCC NSCLC, -16.2% (active). Also, the growth in the assay with 786-0 renal was -42% (active); in the assay on COLO 205 colon, -60.4% (active).

As for `CCN1CCN(C(=S)SCC(=O)Nc2nc3ccc(OC)cc3s2)CC1`, the growth was 100% in the assay on NCI-H23 lung; 92.3% in the assay on NCI-H322M lung; 97.2% in the assay with HOP-62 NSCLC; 113% in the assay on NCI-H460 lung; 83.8% with HOP-92 NSCLC; 99.5% in the assay with A549/ATCC NSCLC. The values for the growth in the assay with 786-0 renal and in the assay on COLO 205 colon were 107% and 112%, respectively.

Take `CCOC(=O)C1=C(C)N2C(=NC3=C(CCCC/C3=C\c3ccccc3)C2c2ccccc2)S1` (stereo not drawn): the growth is 95.5% in the assay with NCI-H23 lung; 92% in the assay with NCI-H322M lung; 117% in the assay on HOP-62 NSCLC; 99.1% in the assay with NCI-H460 lung; -2.46% (active) in the assay with HOP-92 NSCLC; 99.1% in the assay with A549/ATCC NSCLC. For the same molecule, the growth was 96.6% in the assay on 786-0 renal and 117% with COLO 205 colon.

In the case of `COc1cc(-c2nc(SC(C)C)nc(Nc3ccccc3C)c2C#N)cc(OC)c1OC`, the growth is 105% with NCI-H23 lung; 106% in the assay with NCI-H322M lung; 104% in the assay with HOP-62 NSCLC; 107% in the assay with NCI-H460 lung; 110% in the assay with HOP-92 NSCLC; 101% with A549/ATCC NSCLC. In addition, the growth in the assay with 786-0 renal is 108%; in the assay on COLO 205 colon, 117%.
